The whole screen tested about 340,000 compounds, of which about 6,400 (1.9%) were called active. Not shown: some 4% with an inconclusive outcome. This is one part of a sample in which actives are shown more often than they occur. Calls follow the shape of the dose curve; as a rule, active = well fitted falling curve with a large enough effect; inconclusive = small, poorly fitted or top-dose-only effect; inactive = no such curve, though single readings can be large or run the other way.
What follows are molecules tested against ATP-dependent Clp protease proteolytic subunit (Bacillus subtilis (strain 168)) (UniProt P80244) (assay: qHTS Assay for Activators of ClpP). Conditions: purified B. subtilis ClpP, FRET peptide cleavage, 20 min; series mostly up to 57.5 µM.
Summary of the method: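 FRET quenching reversal measured ClpP activation: 10 microg/mL B. subtilis ClpP at pH 8 with the FRET-FV decapeptide, read at 430 nm after 320 nm excitation. The 20-min minus 0-min signal was scaled between DMSO/no-enzyme wells and ADEP (5.8 microM final).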
Also: the source files actives as falling curves though it sought activators and does not explain the sign; nearly all actives have a fitted effect of over 65% in size.
Potency is read from the fitted curve at half-maximal effect.

ATP-dependent Clp protease proteolytic subunit (Bacillus subtilis (strain 168)), sequence (P80244 whole entry, looked up): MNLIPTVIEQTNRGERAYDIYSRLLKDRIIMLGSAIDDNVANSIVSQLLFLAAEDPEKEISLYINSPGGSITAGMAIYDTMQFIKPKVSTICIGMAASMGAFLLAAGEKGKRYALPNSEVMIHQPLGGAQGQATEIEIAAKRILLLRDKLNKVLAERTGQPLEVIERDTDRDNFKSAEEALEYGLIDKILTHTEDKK

Potency, inactive:
Cc1ccccc1-c1csc(C(O)c2cccc(Cl)c2)n1 (stereo not given)
CCCCc1c(-c2ccc(Cl)cc2)ncn1CCc1ccccc1OC
CCOc1ccc(CCNC(=O)Cn2nc(CC)n3c(cc4sc(CC)cc43)c2=O)cc1OCC
CC(=O)OC[C@@H]1CN(Cc2ccccc2)C[C@H](n2cnc3c(NCc4ccco4)ncnc32)O1
CCCCCNC(=O)C1C(=O)Nc2ccccc2C(=O)N1C(C)(C)C (stereo not given)
O=C(c1ccc2c(=O)n(Cc3ccco3)c(=S)[nH]c2c1)N1CCCC1
C=CCc1c(C)nc2cc(-c3ccccc3)[nH]n2c1=O
Cc1ccc([C@@H]2CC(=O)[C@@H]3CN(S(=O)(=O)c4ccc(C)cc4)[C@H](c4ccccc4F)C[C@@H]3N2S(=O)(=O)c2ccc(Cl)cc2)cc1
COc1ccc2oc(=O)c(C(=O)N3CCN(c4ccccc4F)CC3)cc2c1
Cc1[nH]c2ccccc2c1C(=O)c1cc([C@H](NC(=O)OC(C)(C)C)C(C)C)sc1N
Cc1cccc(NC(=O)CSc2nc(-c3ccco3)cc(C(F)(F)F)n2)c1C
COc1ccc2oc(=O)c(C(=O)N3CCCc4ccccc43)cc2c1
O=C(Nc1cccc2ccccc12)c1[nH]c(-c2ccccc2)c2c1C(=O)N(C1CC1)C2=O
COc1cccc(CNC(=O)c2ccc3c(c2)sc2nc(-c4cccc(OC)c4)cn23)c1
CCN1C(=O)[C@H]2[C@@H](c3ccc(C(F)(F)F)cc3)N[C@]3(CCCN(Cc4ccc(Br)cc4)C3=O)[C@H]2C1=O
CCc1nc2ccc(C(=O)NCc3ccc(OC)cc3)cn2c1N(CC)Cc1cccc(Br)c1
CCc1ccccc1OCCSc1nc(-c2cccs2)nc2cc(=O)[nH]n12
NC(c1csc(NC(=O)Nc2cccc(C(F)(F)F)c2)n1)C1CCCCC1 (stereo not given)
CCCCn1nnnc1C1(C)CCC(=O)N1Cc1ccc(OC)c(OC)c1 (stereo not given)
O=S(=O)(c1ccc(Br)cc1)c1nnn2c1nc(NC1CCCCCC1)c1sccc12
CCOC(=O)NC(C(F)(F)F)(C(F)(F)F)P(=O)(c1ccccc1)c1ccccc1
CN(CC(=O)O)C(=O)c1ccccc1
O=C(CSCc1cccs1)N1CCCC1
COC(=O)[C@@]12C[C@@H](CC(=O)N3CCCCC3)C(=O)N(Cc3ccc4c(c3)OCO4)C1=CCC(C)(C)C2
CC1(c2ccccc2)CC(C)(C)N(C(=O)c2cc([N+](=O)[O-])cc([N+](=O)[O-])c2)c2ccccc21 (stereo not given)
CCC(O)CNc1nc(-n2nc(C)cc2C)nc2sc3c(c12)CC(C)(C)OC3 (stereo not given)
Cc1ccc(S(=O)(=O)N2CC3C(=O)C[C@@H](c4ccccc4Cl)N(S(=O)(=O)c4ccc(C)cc4)C3CC2c2ccccc2)cc1 (stereo not given in full)
CCOC(=O)[C@]12CCCC=C1N(Cc1cccc3ccccc13)C(=O)[C@H](CC(=O)NCC13CC4CC(CC(C4)C1)C3)C2
COc1cccc(-c2cnc3c(NC(C)=O)cc(-c4cc(F)ccc4OC)cn23)c1
Cc1cc(N2CCN(S(=O)(=O)c3ccc(C)c(C)c3)CC2)c2ccccc2n1
CCc1nc2c(OCCOc3ccccc3)cccn2c1N(C)C(=O)c1ccc(OC)cc1
N#Cc1c(-c2ccc(F)cc2)nc(-c2ccccc2)[nH]c1=O
COc1ccc(COC[C@H](CC(C)C)N2CCN(C(=O)c3cccc(C(F)(F)F)c3)CCC2=O)cc1
Nc1nc2c(Br)ccc(Br)c2cc1C(=O)NCCc1ccccc1
O=C1CC(c2ccccc2)CC2=C1C(c1ccco1)n1nc(C(F)(F)F)nc1N2 (stereo not given)
O=C(COc1ncnc2ccccc12)NC(=O)NCc1ccccc1
COc1cccc(-c2nc3nc(C)cc(C)n3c2NC2CCCCC2)c1
COCCNc1ncnc2c1nc1n2CCCC1
COCc1cccc(-c2csc(C(O)c3ccc(F)cc3)n2)c1 (stereo not given)
CCc1c(-c2ccc(F)cc2)ncn1Cc1cccc(-c2ccccc2)c1
CCCc1c(-c2ccccc2F)ncn1Cc1ccccc1OC
C[N+](C)(CCCCCC[N+](C)(C)CCCN1C(=O)c2cccc3cccc(c23)C1=O)CCCN1C(=O)c2cccc3cccc(c23)C1=O
O=C(COC(=O)c1cc(S(=O)(=O)N2CCOCC2)ccc1Cl)NCCc1ccccc1
COc1ccc2nc(C)cc(Nc3cccc(C(=O)O)c3)c2c1
O=C(COC(=O)c1ncc(Cl)c(Cl)c1Cl)NNC(=O)c1ccccc1
O=C(NCc1ccccc1)c1ccc2c(c1)nc1n2CCCCC1
CC(=O)c1ccc(S(=O)(=O)N2CCN(c3nc4c(C)c(C)ccc4cc3C#N)CC2)cc1
CCC(C)(C)NC(=O)/C=C/c1cc(OC)c(OC)c(S(=O)(=O)N2CCc3ccccc32)c1
COc1ccc(CCNC(=O)COc2ccc3c(c2)OCO3)cc1
COc1cccc(C(O)c2ncc(-c3ccc4ccccc4c3)[nH]2)c1 (stereo not given)
CC1CCCN(c2nc3c(S(=O)(=O)c4ccc(C(C)C)cc4)nnn3c3ccsc23)C1 (stereo not given)
CCCC(=O)Nc1cc2nn(-c3ccccc3)nc2cc1C

Potency, active:
COC(=O)CSc1nc(C)c2ccc(OC)cc2n1 25.1 µM
CS(=O)(=O)c1ccc(Cl)c(NC(=O)COC(=O)c2ncc(Cl)c(Cl)c2Cl)c1 14.1 µM
CC(C)(C)NC(=O)COc1ccc(CNc2ccc3[nH]c(=O)[nH]c3c2)cc1 22.4 µM
O=C(NCCN1CCOCC1)c1cc(-c2cccs2)nc2ccccc12 28.2 µM
CC(C)C(C)NC(=O)COc1ncnc2ccccc12 (stereo not given) 11.2 µM
O=C(c1cc(-c2ccco2)nc2ccccc12)N(Cc1nnc(-c2ccc(Cl)cc2)o1)C1CC1 28.2 µM
O=C1/C(=C/c2ccc3c(c2)OCO3)CCC/C1=C\c1ccc2c(c1)OCO2 28.2 µM
CCc1ccc(C2C(C(=O)Nc3ccccc3)=C(C)Nc3c(C(=O)Nc4ccc(C)cc4)cnn32)cc1 (stereo not given) 31.6 µM
COc1cccc2c1cc1c(=O)n(CC(=O)N3CCN(c4ccccc4)CC3)nc(C)n12 25.1 µM
CCN(C(=O)COc1cccnc1[N+](=O)[O-])C1CCS(=O)(=O)C1 (stereo not given) 28.2 µM
Cc1nn(CC(=O)O)c(=O)c2cc3cc(F)ccc3n12 28.2 µM
O=C(N/N=C\c1ccc(Br)cc1)c1ccc(Cn2cccn2)o1 25.1 µM
COc1cccc(-n2cc(C(=O)NCc3cccc(Cl)c3)c3ccccc3c2=O)c1 25.1 µM
